{"source": "PubChem BioAssay AID1671190", "about": "(National Center for Advancing Translational Sciences (NCATS), 2021)", "note": "The campaign covered roughly 580,000 compounds. About 6,100 (1.1%) were called active. Another 15% or so got no clear call; they are omitted. This excerpt belongs to a sample that is enriched for actives. Unmarked numbers belong to inactive results. The call rests on the fitted dose curve; in most records, active means well fitted inhibition curve with a large enough effect; inconclusive means small, poorly fitted or top-dose-only effect, or another doubt; inactive means no such curve, though single readings can be large or run the other way. On the % scale 0 is the no-effect control and ±100 the full control effect; potency means the concentration at half of the fitted maximal effect."}
{"molecular_target": "Polyunsaturated fatty acid lipoxygenase ALOX12 (Homo sapiens) (UniProt P18054)", "sequence (P18054 whole entry, looked up)": "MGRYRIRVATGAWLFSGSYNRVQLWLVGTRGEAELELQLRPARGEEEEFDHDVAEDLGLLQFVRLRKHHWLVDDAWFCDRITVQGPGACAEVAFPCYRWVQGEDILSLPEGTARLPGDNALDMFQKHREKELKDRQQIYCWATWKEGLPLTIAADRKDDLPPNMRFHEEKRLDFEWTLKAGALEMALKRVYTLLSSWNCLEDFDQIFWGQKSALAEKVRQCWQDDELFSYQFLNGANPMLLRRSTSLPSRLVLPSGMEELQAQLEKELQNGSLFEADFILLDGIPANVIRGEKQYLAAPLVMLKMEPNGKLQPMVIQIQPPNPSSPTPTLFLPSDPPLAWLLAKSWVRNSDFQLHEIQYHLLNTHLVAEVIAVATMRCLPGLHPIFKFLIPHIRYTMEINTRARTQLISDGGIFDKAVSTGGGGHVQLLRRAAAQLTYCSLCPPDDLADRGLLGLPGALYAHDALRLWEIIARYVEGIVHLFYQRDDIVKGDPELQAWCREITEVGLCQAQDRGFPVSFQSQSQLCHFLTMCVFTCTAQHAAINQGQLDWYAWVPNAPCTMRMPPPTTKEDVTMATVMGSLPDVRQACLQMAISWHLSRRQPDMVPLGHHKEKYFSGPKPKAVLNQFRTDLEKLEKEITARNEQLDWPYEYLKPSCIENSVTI", "test": "Primary qHTS assay for inhibitors of human arachidonate 12S-lipoxygenase (ALOX12): Round 2", "settings": "purified 12hLO, xylenol orange hydroperoxide absorbance; series mostly up to 108 µM; activity change, negative = inhibition: at the top concentration", "summary_of_the_method": "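Hydroperoxide product was detected by ferrous iron/xylenol orange as the 573 to 405 nm absorbance ratio. Arachidonic acid at 40 uM (final) was turned over for 30 min at room temperature by 150 nM human 12hLO, pH 7.0 Hepes buffer, after 15 min compound preincubation.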"}
{"smiles": "CN(c1ccccc1)c1cc(=O)c2ccnc(NC3CCOCC3)c2o1", "activity change, negative = inhibition": "9.42% [at 176 µM]"}
{"smiles": "Cn1c(SCC(=O)N2CCc3ccccc32)nnc1-c1ccc(F)cc1", "activity change, negative = inhibition": "-7.62%"}
{"smiles": "CCc1ccc(N2CC(O)=C(c3nc4ccccc4c(=O)[nH]3)C2=N)cc1", "activity change, negative = inhibition": "-5.65%"}
{"smiles": "Cc1c(Cc2ccccc2)c(=O)oc2c(C)c(OC(C)C(=O)O)ccc12", "note": "(stereo not drawn)", "activity change, negative = inhibition": "-4.47%"}
{"smiles": "COc1ccc(OC)c(CNC(=O)c2cc3c(s2)-c2c(C)cccc2OC3)c1", "activity change, negative = inhibition": "-1.33%"}
{"smiles": "O=C(NNC(=O)C1(c2ccc(Br)cc2)CCCC1)c1ccccc1", "activity change, negative = inhibition": "-11.9%"}
{"smiles": "Cc1ccc(C(=O)N2CCC(c3nn(-c4ccccc4)c(=O)[nH]3)CC2)cc1", "activity change, negative = inhibition": "4.19%"}
{"smiles": "Cc1nn(CCc2nc(-c3ccccc3F)cs2)c2[nH]c(=O)cc(C(F)(F)F)c12", "Potency": "7.08 µM (active)"}
{"smiles": "CC(C)Oc1c(Br)cc(Br)cc1/C=N/NC(N)=S", "Potency": "35.5 µM (active)"}
{"smiles": "COc1ccccc1CNC(=O)c1ncoc1-c1cccc(C)c1", "activity change, negative = inhibition": "3.56%"}
{"smiles": "COc1cccc(CC(=O)N2CCC3(CC2)N=C(c2ccc(Cl)cc2)NO3)c1", "activity change, negative = inhibition": "-1.12%"}
{"smiles": "CC1(C)Cc2ccccc2-c2[nH]c(=S)[nH]c(=O)c21", "Potency": "7.94 µM (active)"}
{"smiles": "CCCCOc1cc(O)c2c(=O)cc(-c3ccccc3)oc2c1", "activity change, negative = inhibition": "-23.1%"}
{"smiles": "S=C(NCCc1ccc(Cl)cc1)Nc1ccc(Oc2ccccc2)cc1", "Potency": "17.8 µM (active)"}
{"smiles": "O=C(Nc1cccc(Br)c1)c1csc2c1CCCC2", "activity change, negative = inhibition": "-49.6%"}
{"smiles": "Cc1nc2c(c(C)c1CCC(=O)NCCN1CCCC1)c(=O)n(C)c(=O)n2C", "activity change, negative = inhibition": "39.2%"}
{"smiles": "COCCNC(=S)Nc1cc(S(=O)(=O)N2CCOCC2)ccc1N1CCCCC1", "Potency": "31.6 µM (active)"}
{"smiles": "C[C@H]1CN(C(=O)Nc2ccc(F)cc2)C[C@@H]1c1nc(-c2ccccc2)no1", "activity change, negative = inhibition": "-4.94%"}
{"smiles": "CCOC(=O)c1sc(=S)n2c1[nH]c(=O)c1ccc(C(=O)OC)cc12", "Potency": "15.8 µM (active)"}
{"smiles": "Cc1ccc(C)c(Oc2coc3cc(OC(=O)C(C)C)ccc3c2=O)c1", "activity change, negative = inhibition": "-5.82%"}
{"smiles": "CCOC(=O)CSc1nnc(CNC(=O)c2cccs2)n1-c1ccccc1", "activity change, negative = inhibition": "15.4%"}
{"smiles": "COc1ccc2nc(N3CCCC(O)C3)c(C#N)cc2c1", "note": "(stereo not drawn)", "Potency": "50.1 µM (active)"}
{"smiles": "Cc1noc(/C=C/c2ccco2)c1S(=O)(=O)N1CCC(C(=O)N2CCc3ccccc32)CC1", "Potency": "14.1 µM (active)"}
{"smiles": "CCCCCCCC1CCC(c2ccc(-c3ccc(CCCC)cn3)cc2)CC1", "note": "(stereo not drawn)", "activity change, negative = inhibition": "8.25%"}
{"smiles": "O=C(NCc1ccccc1)c1cccc(NC(=O)C2CCCCC2)c1", "activity change, negative = inhibition": "-2.41%"}
{"smiles": "COc1cc(C(=O)Nc2ccc(C)cc2)nc2ccc(Cl)cc12", "activity change, negative = inhibition": "0.694%"}
{"smiles": "O=[N+]([O-])/C=C/c1ccc(-c2ccccc2)o1", "Potency": "22.4 µM (active)"}
{"smiles": "O=C(c1ccc2c(c1)N(C(=O)c1ccccc1)CC2)N1CCN(c2ccc(Cl)cc2)CC1", "activity change, negative = inhibition": "38.8%"}
{"smiles": "COc1ccc(NC(C)=O)cc1NC(=O)CCn1cnc2c1c(=O)n(C)c(=O)n2C", "activity change, negative = inhibition": "2.56%"}
{"smiles": "COc1nc(NCc2ccc(Cl)cc2)nc(OC)n1", "activity change, negative = inhibition": "0%"}
{"smiles": "O=C(NC1CCCCCC1)C1CCN(C(=O)c2ccc(Cl)cc2)CC1", "activity change, negative = inhibition": "240%"}
{"smiles": "Cc1nn(C)c2nc(C(C)C)cc(C(=O)N3CCN(c4ncccn4)CC3)c12", "activity change, negative = inhibition": "43.9%"}
{"smiles": "CC(C)Oc1ccc(NC(=O)c2cc3ccccc3o2)cc1", "activity change, negative = inhibition": "0.347%"}
{"smiles": "COCCn1c(SCc2cccc(Br)c2)nnc1-c1ccccc1", "activity change, negative = inhibition": "0.725%"}
{"smiles": "Cc1ccc(CN(CC(=O)NCC2CCCO2)C2CC2)cc1", "note": "(stereo not drawn)", "activity change, negative = inhibition": "-1.52%"}
{"smiles": "COc1ccc(CN2CCC3(Cc4ccccc4CNC3=O)C2)cc1OC", "note": "(stereo not drawn)", "activity change, negative = inhibition": "8.59% [at 6.33 µM]"}
{"smiles": "CC(Oc1ccc(-c2ccccc2)cc1)C(N)=O", "note": "(stereo not drawn)", "activity change, negative = inhibition": "47.2%"}
{"smiles": "CCOC(=O)c1c(C)oc2ccc(N(C(=O)c3ccncc3)S(=O)(=O)c3ccc(CC)cc3)cc12", "activity change, negative = inhibition": "0%"}
{"smiles": "COc1cc(CNCCSc2nnnn2C)ccc1OCc1c(F)cccc1Cl", "activity change, negative = inhibition": "0%"}
{"smiles": "CC(Sc1ccccn1)C(=O)Nc1cccc(Cl)c1", "note": "(stereo not drawn)", "activity change, negative = inhibition": "-37.3%"}
{"smiles": "CCC(=O)NNC(=S)Nc1ccccc1", "activity change, negative = inhibition": "-23.1%"}
{"smiles": "O=C(NCc1coc(-c2cccs2)n1)C1CCCN(C(=O)c2ccc(F)cc2)C1", "note": "(stereo not drawn)", "activity change, negative = inhibition": "-2.26%"}
{"smiles": "Cc1nc2sc(C(=O)OCC(=O)Nc3cccc(C(F)(F)F)c3)c(C)c2c(=O)[nH]1", "activity change, negative = inhibition": "-13.1%"}
{"smiles": "CCCNC(=O)N1CCC(N(C)C2CCOCC2)CC1", "activity change, negative = inhibition": "63.3%"}
{"smiles": "O=C(Nc1ccc(S(=O)(=O)Nc2ncccn2)cc1)C12CC3CC(CC(C3)C1)C2", "activity change, negative = inhibition": "1.9%"}
{"smiles": "COc1ccc(C2NC(=O)C(=O)/C2=C(\\O)c2ccc(Cl)cc2)cc1OC", "note": "(stereo not drawn)", "Potency": "28.2 µM (active)"}
{"smiles": "Cc1ccc2nc(COc3cccc(NC(=O)c4cccc(Cl)c4)c3)cc(=O)n2c1", "activity change, negative = inhibition": "-35.3%"}
{"smiles": "COc1ccc(C(=O)NC(=S)NNC(=O)CCc2ccccc2)cc1", "Potency": "12.6 µM (active)"}
{"smiles": "Cc1c(S(=O)(=O)N2CCCC2c2cccc(F)c2)cnn1C(F)F", "note": "(stereo not drawn)", "activity change, negative = inhibition": "4.32%"}
{"smiles": "COc1ccc(Br)cc1/C=N/Nc1ccc(S(=O)(=O)Nc2ccccc2C(=O)O)cc1[N+](=O)[O-]", "Potency": "14.1 µM (active)"}
{"smiles": "CC1(C)CC(=O)C2=C(C1)OC1=C(C(=O)CC(C)(C)C1)C2c1ccc(-c2ccc3c(c2)COC3=O)o1", "activity change, negative = inhibition": "-18.4%"}
{"smiles": "Cc1ccccc1NC(=O)c1cc2cc([N+](=O)[O-])ccc2oc1=O", "activity change, negative = inhibition": "14.5%"}
{"smiles": "CCOc1ccc(C(=O)NCc2n[nH]c(=O)c3ccccc23)cc1OCC", "activity change, negative = inhibition": "10.8%"}
